HTT aggregate = reduces HttQ103-GFP aggregates in PC12 cells; 1.1% of 220,000 active; PC12 HttQ103-GFP aggregates, Acumen cytometry, 40 h; AID 1688; Potency, µM (highest dose often 46.1 µM), inactives show at the highest dose activity change, negative = inhibition, actives largely listed as inhibitors; also: potency is read from the fitted curve at half-maximal effect; % is scaled to controls: 0 for no effect and ±100 for the full control effect; nearly all actives have a fitted effect of over 60% in size
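Aggregates are detected as GFP objects 1–25 µm with signal 6 STDEV over background in lysates of induced PC12 cells. These carry Huntingtin exon 1 with 103 glutamines fused to GFP under an ecdysone promoter; compounds titrated.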
GLA inh pH 4.5 = blocks human alpha-galactosidase A at pH 4.5; P06280; purified enzyme, 4-MU-alpha-Gal fluorescence, pH 4.5; activity change, negative = inhibition, % at 105 µM; 230,000 tested, under 10 active; AID 1467;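 also: 0% = full activity with enzyme and -100% = basal without enzyme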
Target sequence (P06280 whole entry, looked up): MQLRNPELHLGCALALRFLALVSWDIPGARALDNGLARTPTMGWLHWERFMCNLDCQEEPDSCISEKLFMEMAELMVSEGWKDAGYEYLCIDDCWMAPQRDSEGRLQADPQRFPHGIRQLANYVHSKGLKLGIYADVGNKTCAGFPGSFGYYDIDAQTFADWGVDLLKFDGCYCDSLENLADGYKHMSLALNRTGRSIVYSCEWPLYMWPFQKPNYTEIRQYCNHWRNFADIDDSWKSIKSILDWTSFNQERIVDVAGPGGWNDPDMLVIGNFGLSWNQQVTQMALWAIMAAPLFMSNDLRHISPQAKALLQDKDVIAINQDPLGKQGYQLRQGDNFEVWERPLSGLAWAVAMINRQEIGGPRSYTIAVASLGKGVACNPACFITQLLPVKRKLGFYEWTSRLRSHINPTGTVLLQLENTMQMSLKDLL
HTT cytoprotect = Huntington cell model cytoprotection by ATP luminescence. 0.14% of 230,000 active. PC12 HTT-Q103 induced, cytoprotection, ATP luminescence, 40 h. AID 1471. Potency, µM (top dose mostly 56.4 µM), for inactives: cytoprotection (ATP increase), usual class: activators; also: potency is read from the fitted curve at half-maximal effect; % of control where 0% means no effect; nearly all actives have a fitted effect of over 45% in size
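Compounds were screened for protection of PC12 cells against cell death after tebufenozide induction (100 nM final) of mutant Huntingtin exon 1 (Q103) fused to GFP.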
ERK EGF block = EGF-driven ERK pathway inhibition. HEK293-V1b, EGF-stimulated phospho-ERK AlphaScreen. Potency, µM (series often up to 11.5 µM), without a hit: at the top dose activity change, negative = inhibition, usual class: inhibitors. 0.41% of 130,000 active. AID 1454;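 also: potency is read from the fitted curve at half-maximal effect; plate controls were stimulated vehicle wells for no effect and unstimulated vehicle basal for full effect; nearly all actives have a fitted effect of over 55% in size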
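In this qHTS, HEK293 cells with stable type-1 vasopressin (V1b) receptor were exposed to compound at 37C for 30 min, stimulated 5 min with EGF at 25 nM, lysed, and probed for phospho-ERK by AlphaScreen.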
aGal spleen mod = inhibits or activates alpha-galactosidase in human spleen homogenate. P06280. human spleen homogenate, 4MU-alpha-Gal fluorescence, 40 min. Potency, µM (series often up to 80 µM), for the others: at the top dose activity change, negative = inhibition, most hits filed as inhibitors. 0.008% of 240,000 active. AID 2107;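 also: potency is read from the fitted curve at half-maximal effect; 0% = enzyme with vehicle and -100% = no enzyme basal signal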
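Human spleen homogenate (1 ug) as enzyme source, 4-methylumbelliferyl-alpha-D-galactopyranoside 1 mM final, citrate/phosphate pH 5.0 with 0.01% Tween-20. Compounds 40 min at 37C, NaOH/glycine stop; fluorescence Ex 365/Em 440, Hill-fit AC50.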
* marks the source's active call; other numbers are inactive results; ? = inconclusive; nt = not tested or not shown; ! = not confirmed by another sample; [ ] = dose if it differs, or a comment. An excerpt weighted towards active compounds, which were near 1.2% of everything screened. Calls follow the shape of the dose curve; as a rule, active = well fitted curve in the direction sought with a large enough effect; inconclusive = small, poorly fitted or top-dose-only effect, or another doubt; inactive = no such curve, though single readings can be large; an effect the other way counts as inactive or inconclusive.

SMILES	HTT aggregate	GLA inh pH 4.5	HTT cytoprotect	ERK EGF block	aGal spleen mod
N#Cc1ccc(NC(=O)Nc2cccc(C#N)c2)cc1	-31%[9.22 µM]	-4	-24%[10 µM]	-3%[57.5 µM]	-7%
COc1ccc(/C=C/c2cc(-c3ccc(C)cc3)o[n+]2C)cc1	4.5µM*	4	-69%	nt	-1%
CCCCc1ccc(-c2csc(/C(C#N)=C\c3ccc(C)o3)n2)cc1	7%	-8	-11%	nt	-3%
COc1cccc([C@@H]2Oc3ccc(Br)cc3C[C@H]2OC(=O)NS(=O)(=O)c2ccc(C)cc2)c1	nt	-14	?	-5%	-9%
Cc1ccccc1NC(=O)CCC(=O)N/N=C/c1cc([N+](=O)[O-])ccc1O	13µM*	-15	nt	-1%	4%
O=C(N/N=C/c1ccc[nH]1)c1ccc(COc2cccc3cccnc23)cc1	-2%	-10	-32%	25µM*	1%
O=C(/C=C\c1ccc(O)cc1)c1ccc(O)cc1O	nt	nt	5%[1.9 µM]	nt	nt
c1coc(CNc2nc3nonc3nc2NCc2ccco2)c1	11µM*	-3	-10%[10 µM]	nt	2%
COc1ccc(NC(=S)NC(NC(=O)c2cccc(Cl)c2)C(Cl)(Cl)Cl)c([N+](=O)[O-])c1 (centres undefined)	28µM*	-5	18%[10 µM]	1%	-1%
CC12CCC=CC1C(c1cccc(Br)c1)N(Cc1ccccc1)C2=O (centres undefined)	nt	nt	nt	nt	-2%
CCOC(=O)C1=C(O)C(=O)N(c2ccc(S(N)(=O)=O)cc2)C1c1ccc([N+](=O)[O-])cc1 (centres undefined)	-3%[9.22 µM]	1	-4%[10 µM]	7%[57.5 µM]	-5%
Cc1cc(C)c2nc(C(F)(F)F)c(C#N)c(N)c2c1	5.6µM*	-6	37%[10 µM]	nt	7%
CC(=O)c1cccc(NC(=O)c2ccc(OC3CSC3)cc2)c1	-9%	-2	-39%	?	-8%
O=C(Oc1c(Br)cc([N+](=O)[O-])cc1Br)c1cccnc1	35µM*	0	34%[10 µM]	-1%	5%
COc1ccc(Br)cc1C(=O)Nc1ccc(Cc2ccncc2)cc1	?	-20	-31%	nt	-8%
Cc1ccc(-c2csc3ncnc(Nc4ccc(C(=O)O)cc4)c23)cc1	-11%[9.22 µM]	1	7%[10 µM]	10%[57.5 µM]	3%
O=C(CCl)Nc1ccc(N=Nc2ccccc2)cc1	?	-17	nt	2%	1%
COc1cc(/C=C\C(=O)CC(=O)/C=C\c2ccc(O)c(OC)c2)ccc1O	nt	nt	9%	nt	nt
CCOc1ccc2c(c1)-c1c(ssc1=S)C(C)(C)N2C(=O)CSC1=NCCS1	28%	4	20%[10 µM]	18µM*	2%
O=C(NCCc1c[nH]c2ccccc12)C(=O)NCC(c1cccnc1)N1CCN(c2ccccc2)CC1 (centres undefined)	3.5µM*	?	nt	4%	3%
O=S(=O)(CCc1ccccc1)c1nnnn1-c1ccc(F)cc1Br	nt	-10	26%	7%	-10%
Cc1cc(O)c(C(C)C)cc1NS(=O)(=O)c1ccccc1	5µM*	-2	5%[0.074 µM]	nt	-3%
CN(C)c1ccc(C(=O)Nc2nc3c(s2)CCCC3)cc1	5%	-20	-44%[10 µM]	22µM*	-1%
COc1cccc(NC(=O)CCc2nc(-c3ccccc3F)no2)c1	?	-10	-11%	nt	5%
CCOc1ccc(N(CC(=O)Nc2ccc(C)c(C)c2)S(=O)(=O)c2c(C)noc2C)cc1	20µM*	-16	18%[10 µM]	5%	2%
CC(C)=CCC/C(C)=C/CC/C(C)=C/CC/C=C(\C)CC/C=C(\C)CCC=C(C)C	13%	nt	9%	nt	nt
Cc1nc(C)c(C(=O)N/N=C/c2cc(Br)ccc2O)s1	1.3µM*	-3	-50%[10 µM]	-2%[57.5 µM]	-9%
O=C(O)c1ccc2c3c(cccc13)C(=O)N(c1ccccc1)C2=O	8%	-7	20%	3%	1%
